Results filed as inconclusive are left out. Activity calls are given as the source filed them.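 The calls were made as follows: active = potency, the concentration giving half inhibition in the gel assay, of 75 µM or lower; inconclusive = potency above 75 µM yet under 100 µM; inactive = potency of 100 µM or weaker, or none.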

Chain of Ubiquitin carboxyl-terminal hydrolase 1 (Homo sapiens) + WD repeat-containing protein 48 (Homo sapiens) (O94782 whole entry, looked up): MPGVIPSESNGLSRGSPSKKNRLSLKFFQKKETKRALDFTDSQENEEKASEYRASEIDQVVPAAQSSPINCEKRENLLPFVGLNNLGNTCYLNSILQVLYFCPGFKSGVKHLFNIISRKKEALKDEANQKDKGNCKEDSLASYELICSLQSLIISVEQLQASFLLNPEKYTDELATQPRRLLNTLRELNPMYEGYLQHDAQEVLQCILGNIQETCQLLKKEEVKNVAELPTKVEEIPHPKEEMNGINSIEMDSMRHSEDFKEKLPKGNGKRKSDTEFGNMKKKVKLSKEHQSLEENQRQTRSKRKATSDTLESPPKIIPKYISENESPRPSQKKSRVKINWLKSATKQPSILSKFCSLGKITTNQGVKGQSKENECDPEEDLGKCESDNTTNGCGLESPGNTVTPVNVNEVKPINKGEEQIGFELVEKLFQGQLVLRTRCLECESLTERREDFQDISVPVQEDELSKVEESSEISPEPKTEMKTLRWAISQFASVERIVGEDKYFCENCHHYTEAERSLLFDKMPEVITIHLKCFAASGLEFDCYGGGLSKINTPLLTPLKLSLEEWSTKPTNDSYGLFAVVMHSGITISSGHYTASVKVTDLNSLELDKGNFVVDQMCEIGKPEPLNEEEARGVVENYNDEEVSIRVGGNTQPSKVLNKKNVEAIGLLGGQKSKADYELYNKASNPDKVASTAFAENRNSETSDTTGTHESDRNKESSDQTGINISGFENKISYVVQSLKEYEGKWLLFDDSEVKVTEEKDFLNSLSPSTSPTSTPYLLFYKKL
Chain of Ubiquitin carboxyl-terminal hydrolase 1 (Homo sapiens) + WD repeat-containing protein 48 (Homo sapiens) (Q8TAF3 whole entry, looked up): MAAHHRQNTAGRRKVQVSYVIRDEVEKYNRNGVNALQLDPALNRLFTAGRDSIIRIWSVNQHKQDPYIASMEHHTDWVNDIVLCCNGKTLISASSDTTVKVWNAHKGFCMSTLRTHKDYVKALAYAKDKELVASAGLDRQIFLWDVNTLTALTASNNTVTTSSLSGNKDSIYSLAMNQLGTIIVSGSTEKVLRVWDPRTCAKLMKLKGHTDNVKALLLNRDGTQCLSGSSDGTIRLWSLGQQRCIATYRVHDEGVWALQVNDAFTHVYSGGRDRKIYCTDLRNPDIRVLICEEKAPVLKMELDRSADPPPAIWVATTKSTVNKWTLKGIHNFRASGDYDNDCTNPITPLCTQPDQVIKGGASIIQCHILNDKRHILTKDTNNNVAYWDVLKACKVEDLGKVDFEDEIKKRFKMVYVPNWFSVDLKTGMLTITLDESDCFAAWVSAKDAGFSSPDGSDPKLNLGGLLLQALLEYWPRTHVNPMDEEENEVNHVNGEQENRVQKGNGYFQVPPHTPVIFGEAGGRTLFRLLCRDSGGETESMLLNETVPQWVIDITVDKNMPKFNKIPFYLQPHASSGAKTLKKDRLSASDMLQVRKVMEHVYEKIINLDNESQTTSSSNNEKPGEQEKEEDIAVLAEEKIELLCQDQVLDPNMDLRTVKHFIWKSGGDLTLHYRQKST

This assay has as its target Ubiquitin carboxyl-terminal hydrolase 1 (Homo sapiens) + WD repeat-containing protein 48 (Homo sapiens) (UniProt O94782+Q8TAF3). In words: Inhibitors of USP1/UAF1: Hit Validation in USP1 Diubiquiting Gel Assay. The settings on record: USP1/UAF1 K63 diubiquitin cleavage, SDS-PAGE gel. The source says:
Deubiquitinating enzymes (DUBs) are a class of enzymes that can cleave isopeptide bond formed between the C-terminal carboxylate of ubiquitin and a lysine side-chain amino group on the target protein. Among them, ubiquitin specific proteases (USPs) constitute the largest DUB family. Human USPs are emerging as promising targets for pharmacological intervention because of their connection to a number of human diseases, including prostate, colon and breast cancer (1, 2), pediatric acute lymphoblastic leukemia (3), and familial cylindromatosis (4). The advantage of inhibiting USPs lies in the potential specificity of therapeutic intervention that can lead to better efficacy and reduce nonspecific side effects. In a collaboration between the University of Delaware and the NIH Chemical Genomics Center, a high-throughput screen assay was developed to screen for USP1/UAF1 inhibitors. This miniaturized assay has a fluorescent read-out and is used to screen the NIH Molecular Libraries Small Molecule Repository (MLSMR) in order to identify a small molecule that inhibits USP1. Follow-up assays have also been developed to further test the hits from the primary screen. This assay validates the hits identified from the primary screen using a USP1 diubiquiting gel assay. NIH Chemical Genomics Center [NCGC] NIH Molecular Libraries Probe Centers Network [MLPCN] MLPCN Grant: DA030552 Assay Submitter (PI): Zhihao Zhuang, University of Delaware 1. Priolo, C., et al. (2006) The isopeptidase USP2a protects human prostate cancer from apoptosis. Cancer Res 66, 8625-8632 2. Popov, N., et al. (2007) The ubiquitin-specific protease USP28 is required for MYC stability. Nat Cell Biol 9, 765-774 3. De Pitta, C., et al. (2005) A leukemia-enriched cDNA microarray platform identifies new transcripts with relevance to the biology of pediatric acute lymphoblastic leukemia. Haematologica 90, 890-898 4. Kovalenko, A., et al. (2003) The tumour suppressor CYLD negatively regulates NF-kappaB signalling by deubiquitination. Nature 424, 801-805
The inhibition assay contains 100 nM for USP1/UAF1, 2 microM K63 linked diubiquitin, and inhibitors at varied concentrations (0.08 microM - 114 microM). The reaction was allowed for 1 hour at 37 degrees C, and quenched by the addition of Laemmli sample buffer. The reaction product was separated on a 20% denaturing SDS-PAGE gel and stained with Coomassie Blue. The intensity of the individual diubiquitin and monoubiquitin band was quantified using Quantity One 4.3.1 (Biorad, Hercules, CA). The percentage of the conversion was determined and used to calculate the reaction rate. The rate was plotted against inhibitor concentrations and fitted to determine the IC50 values using GraphPad Prism (GraphPad Software, Inc. La Jolla, CA).
As for `Clc1ccccc1-c1nccc(NCc2ccccc2)n1`, the Potency was 20 µM (active).
Take `COc1ccccc1-c1cc(NCc2ccccc2)ncn1`: the Potency was 10.9 µM (active).
Consider `COc1ccc(CNc2nc(-c3ccccc3OC)nc3ccccc23)c(OC)c1`, for which the Potency is 14.5 µM (active).
Same read-out and setting: the value for `Cc1cccc(CNc2cc(-c3ccccc3C)ncn2)c1` was 26.3 µM (active).
Regarding `Cc1cccc(CNc2ccnc(-c3ccccc3Cl)n2)c1`, the outcome was inactive.
Take `c1ccc2c(Nc3ccncc3)nc(-c3ccc4c(c3)OCO4)nc2c1`: the Potency is 28.6 µM (active).
For the molecule `COc1ccccc1-c1nc(NCc2ccccc2)c2ccccc2n1`, the Potency is 6.4 µM (active).
As for `COc1cccc(-c2nccc(NCc3cccc(C)c3)n2)c1`, the Potency is 13 µM (active).
Regarding `Cc1cccc(CNc2ccnc(-c3ccccc3C(F)(F)F)n2)c1`, the Potency was 3 µM (active).
The same measure, in the same setting: the figure for `FC(F)(F)c1ccccc1-c1nc(NCc2cccs2)c2ccccc2n1` is 3.3 µM (active).
Still for that read-out and setting: the value for `COc1ccccc1CNc1nc(-c2ccc(N(C)C)cc2)nc2ccccc12` was 10 µM (active); that for `COc1ccccc1-c1nc(NCc2cccs2)c2ccccc2n1` was 21.3 µM (active); that for `N#Cc1cccc(-c2ccc3ncnc(NCc4ccccc4)c3c2)c1` was 26.6 µM (active).
`Cc1ccccc1-c1nc(NCc2cccnc2)c2ccccc2n1`: the result was inactive.
As for `Cc1noc(C)c1-c1nc(NCc2cccs2)c2ccccc2n1`, the Potency is 5 µM (active).
On the same count and under the same terms, the value for `COc1ccccc1-c1nccc(NCc2ccccc2)n1` was 16.9 µM (active); that for `FC(F)(F)c1ccccc1-c1nccc(NCc2ccccc2)n1` was 9.6 µM (active).
For `Fc1ccc(Nc2nc(-c3cccnc3)nc3ccccc23)cc1`, the outcome was inactive.
Take `COc1ccc(CNc2ccnc(-c3ccccc3C(F)(F)F)n2)c(OC)c1`: the Potency is 4.5 µM (active).
On to `FC(F)(F)c1ccccc1-c1nccc(NCc2cccs2)n1`, for which the result was inactive.
In the case of `COc1ccccc1CNc1ccnc(-c2ccccc2C(F)(F)F)n1`, the Potency is 4.2 µM (active).
Still for that read-out and setting: the figure for `COc1ccccc1-c1nccc(NCc2cccc(C)c2)n1` is 18.8 µM (active).
As for `FC(F)(F)c1ccccc1-c1nc(NCc2cccnc2)c2ccccc2n1`, the result was inactive.
As to `Cc1ccccc1-c1nc(NCc2cccs2)c2ccccc2n1`, the Potency is 6 µM (active).
